# Rpn11 inh: Rpn11 (human) deubiquitinase inhibition | O00487 | human 26S proteasome, Ub4-pepOG fluorescence polarization; 20S core pre-blocked with epoxomicin | inhibition, % at 20 µM | 360,000 compounds, 0.59% hits | AID 588493;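 active = inhibition at 20 µM, scaled to each plate's controls, above about 33%, limit read from the data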
# NRP1-CendR mod: alters CendR peptide binding to human NRP-1; O14786; FAM-RPARPAR peptide binding to NRP-1, fluorescence polarization; inhibition, % at 25 µM; 360,000 compounds, 0.85% hits; AID 602438;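 active = inhibition or corrected inhibition above about 18%, plus a signal ratio from 0.5 to 1.5, limit read from the data, passing the limit was not always enough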
# PHOSPHO1 inh: PHOSPHO1 (human) inhibition. recombinant PHOSPHO1, absorbance phosphatase assay. 290,000 compounds, 1.1% hits. inhibition, % at 13.3 µM. Q8TCT1; in the data active = inhibition above about 60%
# HNF4A DNA FP: change in binding of human HNF4 alpha to DNA; P41235; AID 1224865; activity change, % at 10 µM; HNF4a-FITC DNA binding, fluorescence polarization, 1 h; 360,000 compounds, 0.3% hits; in the data active = activity change above about 30%, passing the limit was not always enough
# TPT1 inh: blocks Candida albicans tRNA 2'-phosphotransferase | inhibition, % at 5 µM | 300,000 compounds, 0.81% hits | recombinant caTPT1, FP RNA substrate dephosphorylation;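 active = inhibition above the mean of all tested compounds plus 3 SD, set per screening campaign, cut at about 24% in these data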;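 also: plate controls were DMSO alone for no effect and ferristatin control at 100 nM for full effect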
# Fh CTSL1 inh: blocks F. hepatica cathepsin L1 in PFM18AAP counter-screen | recombinant F. hepatica cathepsin L1, Z-Leu-Arg-MCA fluorescence | inhibition, % at 5.96 µM | 300,000 compounds, 0.49% hits | AID 1906;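 active = inhibition above the mean of all tested compounds plus 3 SD, set per screening campaign, cut at about 17% in these data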;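 also: 0% = plate median of test compound wells and 100% = 1 µM Z-Phe-Ala-diazomethylketone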
# Rpn11 confirm: confirmation of human proteasome Rpn11 inhibitors; 1,900 compounds, 29% hits; inhibition, % at 20 µM; AID 602318; purified human 26S proteasome, Ub4-pepOG fluorescence polarization; proteasome pretreated with epoxomicin; shares compounds with Rpn11 inh
# MMP-2 inh: MMP-2 (human) inhibition counter-screen; shares compounds with Rpn11 inh; AID 602330; inhibition, % at 20 µM; 1,900 compounds, 4% hits; recombinant MMP-2, FRET peptide cleavage fluorescence;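 also: human MMP-2 activated beforehand with APMA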
# Target sequence (P08253 whole entry, looked up): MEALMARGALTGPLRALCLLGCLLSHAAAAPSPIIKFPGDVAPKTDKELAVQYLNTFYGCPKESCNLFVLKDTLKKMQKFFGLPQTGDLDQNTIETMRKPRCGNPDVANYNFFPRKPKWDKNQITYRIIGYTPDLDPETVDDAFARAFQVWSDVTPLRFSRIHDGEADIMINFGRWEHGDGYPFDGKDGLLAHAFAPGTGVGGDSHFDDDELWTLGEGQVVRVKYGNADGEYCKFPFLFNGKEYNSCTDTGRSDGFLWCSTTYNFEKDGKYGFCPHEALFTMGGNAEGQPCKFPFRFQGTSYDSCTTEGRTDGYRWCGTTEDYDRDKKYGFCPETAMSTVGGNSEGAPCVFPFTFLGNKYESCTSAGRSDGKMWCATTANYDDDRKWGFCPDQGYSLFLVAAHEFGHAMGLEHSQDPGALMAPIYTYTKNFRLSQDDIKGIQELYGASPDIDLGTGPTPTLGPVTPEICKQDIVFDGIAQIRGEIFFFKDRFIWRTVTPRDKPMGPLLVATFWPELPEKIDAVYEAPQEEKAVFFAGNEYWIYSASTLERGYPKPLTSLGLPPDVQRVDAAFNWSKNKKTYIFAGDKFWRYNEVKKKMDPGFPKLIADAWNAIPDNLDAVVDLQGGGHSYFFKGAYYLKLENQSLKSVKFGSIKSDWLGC
# Thrombin inh: blocks bovine thrombin, flagging nonselective RPN11 hits; AID 602333; 1,900 compounds, 13% hits; inhibition, % at 20 µM; shares compounds with Rpn11 inh; bovine thrombin cleavage of Ub4-pepOG, fluorescence polarization;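 active = mean inhibition at least 40% at 20 µM, or signal 3 deviations below plate average, so some actives read negative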;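 also: plate controls were thrombin with DMSO for no effect and buffer wells lacking thrombin for full effect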
# The depositor's hits bear a star; . = not tested or not shown; + = active, no number. Shown are actives, neighbours in structure and some others; about 3.3% of the full set was active somewhere. Rule as the data show it, unless noted: active = inhibition above about 40%; inactive = the rest.
SMILES,Rpn11 inh,NRP1-CendR mod,PHOSPHO1 inh,HNF4A DNA FP,TPT1 inh,Fh CTSL1 inh,Rpn11 confirm,MMP-2 inh,Thrombin inh
COc1cc(/C=N/N=C2/NC(=O)C(Cc3ccc(F)cc3)S2)ccc1O (centres undefined),-2.1,-7.1,-17.0,1.8,-6.2,2.4,.,.,.
O=NN(CC(=O)NN=CC=Cc1ccccc1)CC(=O)NN=CC=Cc1ccccc1,71.7*,-18.4,.,-0.5,.,.,20.7,-6.9,-30.7
CCOc1ccc2c(c1)/C(=C(\C(Cl)=C(Cl)Cl)[N+](=O)[O-])N2,-4.9,-13.8,9.4,9.3,-39.6,-1.8,.,.,.
COc1ccc(/C=C2/Sc3ccc(C(=O)NCCN4CCCCCC4)cc3NC2=O)cc1,70.0*,-10.0,47.7,10.3,-2.3,-0.4,7.6,-40.3,-1.8
O=C(NC1CCS(=O)(=O)C1)c1cc2c(=O)n3ccccc3nc2n1Cc1ccccc1 (centres undefined),0.0,-10.7,.,2.6,.,.,.,.,.
Cc1ccc(Cc2c(-c3ccco3)nc3c4ccccc4ccn23)cc1,44.4*,-36.1,.,17.9,.,.,35.2,40.1*,-8.3
Cc1c(C(=O)N2CCOCC2)c(S(=O)(=O)Nc2ccc(C(C)C)cc2)c(C)n1C,3.8,8.5,31.9,-5.5,0.8,3.0,.,.,.
NC(=O)CC(NC(=O)c1ccc(Br)cc1)c1ccc(NC2CCCCCC2)c([N+](=O)[O-])c1 (centres undefined),43.0*,-56.3,4.7,25.2,0.3,-0.5,40.1*,-11.2,7.8
Cn1c(=O)c2cc(S(=O)(=O)NC(C(=O)Nc3cccc(F)c3)c3ccccc3)ccc2n(C)c1=O (centres undefined),46.8*,-9.2,8.6,-3.5,0.4,-1.5,71.5*,-31.6,-16.2
Cc1cc(NC(=O)CCC(=O)N(c2ccccc2)C(C(=O)NC2CCCC2)c2ccccc2)no1 (centres undefined),43.9*,-7.4,-3.5,-2.0,-3.4,-2.3,-17.3,-52.0,-13.9
Cc1nc(N)ncc1Sc1ccccc1,5.4,-12.6,7.9,-2.6,1.7,-2.7,.,.,.
Cc1c(Cl)cccc1NC(=O)COC(=O)c1c2c(nc3ccccc13)CCN(Cc1ccccc1)C2,60.9*,-21.8,-12.3,3.8,3.1,2.9,-22.0,-19.8,-3.8
O=C(CCCN1C(=O)/C(=C/c2cccs2)SC1=S)NNC(=O)c1ccncc1,47.4*,-39.1,32.5,2.9,2.0,-1.4,-6.7,19.6,0.8
Cc1coc2c1c(C)cc1oc(=O)c(CC(=O)NCC(=O)NCC(=O)O)c(C)c12,-4.1,-17.4,4.7,1.0,.,.,.,.,.
CNC(=O)c1ccc(-c2sc3nc(N4CCOCC4)c4c(c3c2N)CC(C)(C)OC4)o1,7.7,13.2,24.4,2.5,-0.3,6.8,.,.,.
CCCn1c(=NC(=O)c2ccncc2)c(C#N)cc2c(=O)n3cccc(C)c3nc21,-2.5,-7.1,.,0.5,.,.,.,.,.
COc1ccc(N2CCN(CC(O)COc3ccc4c(c3)CCC4)CC2)cc1 (centres undefined),105.1*,-3.5,9.2,6.0,1.2,-1.7,-3.2,-3.4,-1.8
Cn1c(=O)c2c(nc(Oc3ccc4c(c3)OCO4)n2Cc2ccc(F)cc2)n(C)c1=O,+,4.8,10.7,29.0,1.7,-1.3,1.6,-24.7,4.5
COc1ccccc1Cc1c(-c2cccc(Br)c2)nc2c(C)cc(Br)cn12,41.7*,-30.3,.,12.2,.,.,14.7,-7.1,19.8
CC(Sc1nnc(-c2ccco2)n1N)C(=O)NCc1ccc2c(c1)OCO2 (centres undefined),-0.4,6.7,.,-2.1,.,.,.,.,.
O=C(NC1CC2CCC(C1)N2Cc1ccccc1)c1cccc(F)c1 (centres undefined),0.0,-1.3,.,0.3,1.6,-2.6,.,.,.
O=c1c2ccccc2c(C=NCc2ccccn2)c(O)n1-c1ccccc1,48.8*,-35.9,7.1,8.0,-0.7,-0.5,34.5,-37.7,6.5
COC(=O)c1ccccc1NC(=O)CN1CCN(C(=O)c2ccco2)CC1,-4.9,4.5,1.8,0.7,0.1,1.0,.,.,.
COc1ccc(CCC(=O)NNC(=O)Nc2ccccc2Cl)cc1,-2.0,6.5,17.6,-3.1,.,.,.,.,.
O=C(CCCN1C(=O)/C(=C/c2cccs2)SC1=S)Nc1ccccc1O,2.9,2.3,40.5,3.9,20.5,5.8,.,.,.
SMILES,Rpn11 inh,NRP1-CendR mod,PHOSPHO1 inh,HNF4A DNA FP,TPT1 inh,Fh CTSL1 inh,Rpn11 confirm,MMP-2 inh,Thrombin inh
CCOc1ccc(S(=O)(=O)N2CCN(CC(O)COc3cccc([N+](=O)[O-])c3)CC2)cc1 (centres undefined),-6.9,0.9,37.0,5.6,-1.6,-10.2,.,.,.
CC12CCC(C(=O)N(CC3CO3)C1=O)C2(C)C (centres undefined),0.0,-12.9,6.4,-1.3,0.8,-3.4,.,.,.
COc1cc(/C=C2\SC(N3CCC(C)CC3)=NC2=O)ccc1O,65.4*,-84.0,20.3,13.0,8.4,3.1,33.7,-15.2,28.0
N#C/C(=C(/O)COC(=O)COc1cccc(Br)c1)c1nc2ccccc2[nH]1,41.7*,-44.4,-9.8,17.8,18.4,-2.5,37.0,-12.4,25.3
Nn1c(CSc2nc3ccccc3o2)nnc1CSc1nc2ccccc2o1,9.3,0.0,25.6,-1.1,-2.2,2.1,.,.,.
O=C(N/N=C/c1ccc(-c2ccc(S(=O)(=O)Nc3ncccn3)cc2)o1)c1cc2ccccc2cc1O,50.4*,-153.4,7.8,-7.6,-1.3,2.4,50.9*,-19.1,35.5
N#C/C(=C\c1cn(CCOc2ccccc2)c2ccccc12)C(=O)NCc1ccco1,35.9*,-14.9,31.7,6.4,-2.8,1.3,7.8,-44.2,-16.3
Cc1c(C#N)c(N)c(C(=O)c2ccccc2)n1Cc1ccccc1,-2.3,-8.6,14.6,0.5,-5.1,5.9,.,.,.
CCOc1nc2cnccc2n(CC(=O)Nc2ccccc2C(=O)OC)c1=O,69.9*,5.1,38.2,17.8,-0.3,2.1,3.3,-5.3,2.2
NC(=O)COc1ccc(/C=N\NC(=O)c2ccc(-c3ccccc3)cc2)cc1,124.6*,-9.7,28.0,5.3,-2.0,3.0,3.0,-10.2,-1.8
CCc1n[nH]c(=S)n1/N=C/c1cccc2ccccc12,-1.4,5.4,-125.0,2.0,-2.6,2.7,.,.,.
CCc1ccc(NC(=O)CCc2nc3sc4c(c3c(=O)[nH]2)CCCC4)cc1,40.2*,-47.1,.,10.9,14.5,-0.8,55.4*,3.5,34.1
NS(=O)(=O)c1ccc(CCNC(=O)CCc2nc3sc4c(c3c(=O)[nH]2)CCCC4)cc1,41.0*,-45.1,.,1.4,9.6,8.2,26.3,-28.5,15.6
CCN1C(=O)/C(=C\C=C\c2ccccc2[N+](=O)[O-])SC1=S,4.9,-14.8,1.8,5.2,.,.,.,.,.

# Screening data as filed in PubChem BioAssay.
